Pf Dd2 inh = blocks in vitro growth of P. falciparum Dd2; P. falciparum Dd2 growth, SYBR Green, 72 h; Potency, µM (titrated, usually from 28.9 µM), for the others: top-dose activity, negative = inhibition, most hits filed as inhibitors; 120,000 compounds, 4.3% hits; active means well fitted inhibition curve with a large enough effect;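 further: plate controls were DMSO vehicle for no effect and reference drug for full effect; nearly all actives have a fitted effect of over 65% in size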
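Readout: SYBR Green fluorescence, 485 nm excitation, 535 nm emission, after ~16 h lysis at 37C. Before that, Dd2-infected red cells (2.5% hematocrit) grew 72 h with compound, 29 uM top final concentration.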
* = called active by the depositor; i = inactive; [ ] = remark or other dose. Only a selection was taken, and hits are over-represented in it overall. Potency means the concentration at half of the fitted maximal effect.

SMILES | Pf Dd2 inh
CCC(=O)C1=C(c2cccc(OC)c2)N(C(=O)CC)n2c(nnc2C2CCCCC2)S1 | 2.8µM*
Cc1ccc(NC(=O)N2CCC3(CC2)SCC(=O)N3Cc2ccccc2)cc1 | i
Cc1ccccc1C(=O)N1C[C@@H](COCC2CC2)[C@H](c2ccncc2)C1 | -23%
O=C(NCc1ccncc1)c1ccc2c(c1)OCCN(c1cccc(OC(F)(F)F)c1)C2 | i
COc1ccccc1CNC(=O)C1CCN(S(=O)(=O)c2cn(C)cn2)CC1 | 88%
CS(=O)(=O)c1ncc(N(Cc2ccco2)Cc2ccco2)c(C(=O)Nc2ccccc2Br)n1 | -19%
NCc1ccccc1-c1cnc2ccccc2c1 | 10µM*
CCOC(=O)c1c(C)oc2nc(C)nc(NCC3CCN(Cc4ccc(C)cc4)CC3)c12 | 7.1µM*
COc1cc(OC)c(NC(=O)c2cnn(-c3cccc(Cl)c3C)c2C2CCN(C(=O)OC(C)(C)C)CC2)cc1Cl | 3.5µM*
CC(C)CN1C(=O)c2ccccc2C(C(=O)N2CCSCC2)C12CCCC2 (stereo not drawn) | -15%
COc1ccc(CCNC(=O)C(=O)Nc2ccc(C)c(C)c2)cc1OC | i
CCNC(=O)[C@@H]1C[C@H](n2cc(-c3ccc(CN4CCOCC4)cc3)nn2)CN1 | -21%
O=C(NC1CCN(c2cc(-c3cccs3)[nH]n2)C1)c1ccncc1 (stereo not drawn) | i
CCc1ccc2ncc(C(=O)c3ccc(C)c(C)c3)c(N3CCC(C(N)=O)CC3)c2c1 | -34%
COc1ccc(CNC(=O)CN2C(=O)CSc3ccc(S(=O)(=O)N4CCC(C)CC4)cc32)cc1 | -6%
COc1ccc(-c2nnc3ccc(N(C)Cc4ccccc4)nn23)nc1 | 7.9µM*
COCCCNC(=O)C(NC(=O)c1ccccc1C)C1CCN(C(=O)c2ccc(OC)cc2)CC1 (stereo not drawn) | 4%
COc1ccc(C(=O)N2CC[C@@H]3CN(S(C)(=O)=O)[C@@H]3C2)c(C)c1 | 29%
Cc1ccccc1Oc1ncccc1CNCc1cccc(O)c1 | 13µM*
Cc1cnc(C(=O)N[C@@H]2CN(Cc3ccccc3)C[C@H]2CO)cn1 | -22%
Cc1noc([C@@H]2CN(C(=O)c3ccc4c(c3)OCO4)C[C@H]2CO)n1 | 17%
CC(C)CNC(=O)N1CCC2(CC1)CC(N(C)Cc1ccccc1)CCO2 (stereo not drawn) | 16%
O=C(NCCc1cccs1)C1CCCN(c2cnn(Cc3ccccc3)c(=O)c2)C1 (stereo not drawn) | -28%
COc1ccc(-n2cc(-c3ccccc3)c3c(Nc4ccc(OC)c(OC)c4)ncnc32)cc1 | -19%
Cc1nc(-c2ccccc2)n(CC(=O)Nc2ccc(F)c(Cl)c2)c(=O)c1CCO | 8.9µM*
SMILES | Pf Dd2 inh
Cc1ccc(Cl)cc1NC(=O)C1CCCN(S(=O)(=O)c2c(C)noc2/C=C/N(C)C)C1 (stereo not drawn) | -22%
COc1ccc(C(=O)N[C@H]2C[C@H]3C(=O)NC[C@@H](CCC(=O)N4CCN(C)CC4)N3C2)cc1 | -4%
CCCn1cc(CNC(=O)c2ccc3c(c2)n(CC)c(=O)c2ccnn23)c(C)n1 | i
O=C1[C@@H]2C[C@@H](CN2C(=O)C2CC2)Oc2ccccc2N1Cc1ccccn1 | 8%[44.1 µM]
Cc1ccc2c(CC(=O)Nc3cccc(C(F)(F)F)c3)coc2c1 | -21%
O=C(Nc1cccc(F)c1)C1CCN(S(=O)(=O)c2ccc3[nH]c4c(c3c2)CCCCC4)CC1 | 11µM*
Cc1cccnc1CN1CCN2C(=O)N(c3ccccc3)C[C@H]2C1 | 9%[44.1 µM]
O=C(C1CCCC1)N1CCc2nc(-c3ccc(Cl)cc3)nc(-c3ccccc3)c2C1 | i
O=C1[C@@H]2C[C@@H](O)CN2C2(CN(Cc3ccoc3)C2)C(=O)N1Cc1cccc(Cl)c1 | -11%[44.1 µM]
O=C(Nc1cccc(Cl)c1)c1cnc2c(c1)N([S+](=O)([O-])c1cccnc1)CCC2 | 11µM*
Cc1ccc(NC(=O)c2cc3c(s2)CN(C2CC2)C3)cc1 | 10µM*
CC1=C[C@@H](CNC(=O)C2CCCCC2)[C@H](C(C)C)C[C@H]1CC(=O)NCc1cccnc1 | -22%[44.1 µM]
COc1ccc(-c2noc(C(=O)O)c2[C@@H](C)NC(=O)c2cccnc2)cc1 | -24%[44.1 µM]
COCCN1CCC2(C1)CN(C)c1ccc(C(=O)NCCOc3ccccc3)cc12 (stereo not drawn) | 57%[44.1 µM]
COc1cc(NC(=O)CSc2c3c(nc4ccccc24)CCC3)cc(OC)c1OC | -8%
CCCCCCN(CCC(=O)NCc1ccco1)C(=O)c1ccoc1 | -2%
Cc1noc(C)c1CC(=O)N1CCc2ncnc(N3CCCC3)c2CC1 | -12%
COc1ccc(C[C@H](NC(=O)[C@@]2(O)C[C@@H](O)[C@H](O)[C@@H](NC(=O)Nc3ccc(OC(F)(F)F)cc3)C2)C(N)=O)cc1 | 0%
COc1ccc(CN2CCCC3(CC(Cc4ccccc4)=NO3)C2)cc1 (stereo not drawn) | -6%
Cc1ccc(C)c(NC(=O)Cn2c(N3CCN(c4ccccc4)CC3)nc(C)cc2=O)c1 | -42%
CCC(C)n1c(=O)[nH]c2cccnc21 (stereo not drawn) | -4%[44.1 µM]
O=C(NC1CCCC1)c1ccc2c(c1)N(S(=O)(=O)c1ccccc1)CC2 | i
COc1ccc(CN2C=C(C(=O)OCc3nc(-c4ccccc4F)no3)C(C)=NS2(=O)=O)cc1 | i

Screening data as filed in PubChem.
